Assay [1] concerns the target guinea pig Sigma Receptor, Non-selective Binding, SIGMAR1 (gene 100135589) (UniProt Q60492). The assay can be described thus: NVS_OR_gSIGMA_NonSelective: NovaScreen (NVS) Nuclear Receptor Binding Assay for guinea pig Sigma Receptor, Non-selective Binding (AID 2283367). In outline:
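Radioligand displacement on guinea pig brain membranes, read by filter-based scintillation counting 1 h after dosing. Loss of signal versus DMSO; initial duplicate single-point screen at 25 uM, actives followed in concentration series.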

The target of assay [2] is Agonist Androgen Response Element (ARE), AR (gene 367) (UniProt P10275). The assay is described as follows: OT_AR_ARELUC_AG_1440: Odyssey Thera (OT) 24-hour CHO-K1 Luciferase Assay for Agonist Androgen Response Element (ARE) (AID 2283379). In outline: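 CHO-K1 cells carrying an ARE-driven luciferase reporter were exposed to compounds for 24 h. Luminescence was then read after adding a D-luciferin/ATP mix, and activity was scored as a gain in signal over DMSO vehicle.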
Chain of Agonist Androgen Response Element (ARE), AR (gene 367) (P10275 whole entry, looked up): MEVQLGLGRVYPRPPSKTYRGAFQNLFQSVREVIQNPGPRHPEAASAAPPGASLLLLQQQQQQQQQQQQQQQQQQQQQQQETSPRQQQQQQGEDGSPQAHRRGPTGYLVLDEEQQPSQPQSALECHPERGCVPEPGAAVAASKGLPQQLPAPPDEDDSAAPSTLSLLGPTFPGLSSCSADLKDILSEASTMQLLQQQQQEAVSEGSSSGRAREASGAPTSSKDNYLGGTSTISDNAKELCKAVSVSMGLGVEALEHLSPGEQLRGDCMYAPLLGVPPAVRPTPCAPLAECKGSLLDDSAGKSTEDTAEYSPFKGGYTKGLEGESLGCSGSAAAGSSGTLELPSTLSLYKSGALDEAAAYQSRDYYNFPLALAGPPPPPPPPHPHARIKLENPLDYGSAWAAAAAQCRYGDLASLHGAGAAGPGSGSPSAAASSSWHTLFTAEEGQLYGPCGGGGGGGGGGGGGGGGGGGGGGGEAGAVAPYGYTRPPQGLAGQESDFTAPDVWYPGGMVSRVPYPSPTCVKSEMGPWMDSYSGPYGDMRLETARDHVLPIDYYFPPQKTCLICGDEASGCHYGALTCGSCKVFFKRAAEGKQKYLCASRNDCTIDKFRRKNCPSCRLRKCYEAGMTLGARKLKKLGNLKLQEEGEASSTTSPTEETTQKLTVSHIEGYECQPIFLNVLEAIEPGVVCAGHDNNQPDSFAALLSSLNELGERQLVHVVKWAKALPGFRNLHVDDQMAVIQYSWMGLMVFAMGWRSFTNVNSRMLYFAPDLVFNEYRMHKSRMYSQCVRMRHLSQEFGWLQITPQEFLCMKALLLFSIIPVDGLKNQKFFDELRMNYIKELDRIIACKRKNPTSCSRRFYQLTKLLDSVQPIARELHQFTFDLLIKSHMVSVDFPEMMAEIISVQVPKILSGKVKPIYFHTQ

For assay [3], the target named is Estrogen receptor beta (Homo sapiens) (UniProt Q92731). The assay can be described thus: OT_ER_ERbERb_1440: Odyssey Thera (OT) 24-hour HEK293T Protein-Complementation Assay for Estrogen Receptor-beta/-beta Homodimer (AID 2283380).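 Note: scored as signal increase over DMSO baseline for both agonists and antagonists.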 In outline:
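HEK293T cells stably expressing ER beta LBD (aa 310-547) homodimer fragment-complementation reporter, dosed 24 h. Cells formaldehyde-fixed, Draq5-stained; gain in nuclear (agonist) or nuclear plus cytoplasmic (antagonist) fluorescence versus DMSO read by laser scanning cytometry.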

Assay [4] deals with Estrogen receptor (Homo sapiens) (UniProt P03372). The assay can be described thus: OT_ERa_GFPERaERE_0480: Odyssey Thera (OT) 8-hour HeLa Transcription Induction Assay for Estrogen Receptor (AID 2283381; active = hit-call score of the fitted dose curve at least 0.9, where 1 is the maximum; inactive = score below 0.9). The gist of the method:
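HeLa cells dosed with compound and imaged by fluorescence microscopy at 8 h; GFP induction from an ERE reporter quantified by high-content image analysis and fitted as gain of signal against DMSO baseline.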

For assay [5] the target is unchanged. The assay can be described thus: OT_ERa_GFPERaERE_0120: Odyssey Thera (OT) 2-hour HeLa Transcription Induction Assay for Estrogen Receptor (AID 2283382). The gist of the method: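 HeLa cells were dosed with test chemical and read 2 hours later for GFP-ERα/ERE-linked fluorescent protein induction by fluorescence microscopy. Gain-of-signal was fitted relative to DMSO baseline, quantified by high content image analysis.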

For assay [6], the target named is Retinoic acid receptor RXR-alpha (Homo sapiens) (UniProt P19793). The assay is described as follows: OT_NURR1_NURR1RXRa_0480: Odyssey Thera (OT) 8-hour HEK293T Protein Complementation Assay for Nurr1/retinoid X receptor (RXR) (AID 2283385). In outline:
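HEK293T cells expressing Nurr1 and RXRα fused to reporter fragments were dosed with compound for 8 hours. Complex formation was read as fluorescence intensity and analysed as gain of signal against DMSO as baseline.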

For assay [7] the target is unchanged. The assay can be described thus: OT_NURR1_NURR1RXRa_1440: Odyssey Thera (OT) 24-hour HEK293T Protein Complementation Assay for Nurr1/retinoid X receptor (RXR) (AID 2283386). The gist of the method: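 HEK293T cells were dosed with compound and read 24 h later by fluorescence intensity in a protein-fragment complementation format, where Nurr1–RXRα interaction reconstitutes a split reporter. Activity was fitted as gain of signal relative to DMSO baseline.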

For assay [8], the target named is Peroxisome proliferator-activated receptor gamma (Homo sapiens) (UniProt P37231). The assay can be described thus: OT_PPARg_PPARgSRC1_0480: Odyssey Thera (OT) 8-hour Protein-Complementation Assay for Peroxisome Proliferator-activated Receptor Gamma / SRC-1 Co-activator (AID 2283387).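 Note: nuclear to cytoplasmic split Venus YFP fluorescence ratio reporting PPARg SRC-1 interaction.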 In outline: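 Protein-fragment complementation in HEK293T: Venus YFP halves (residues 1-158, 159-239, mutated to IFP1/IFP2) fused to PPARg/SRC-1. 8 h exposure; N/C ratio at 488 nm; DMSO negative control.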
Chain of Peroxisome proliferator-activated receptor gamma (Homo sapiens) (P37231 whole entry, looked up, the tested form may be a part): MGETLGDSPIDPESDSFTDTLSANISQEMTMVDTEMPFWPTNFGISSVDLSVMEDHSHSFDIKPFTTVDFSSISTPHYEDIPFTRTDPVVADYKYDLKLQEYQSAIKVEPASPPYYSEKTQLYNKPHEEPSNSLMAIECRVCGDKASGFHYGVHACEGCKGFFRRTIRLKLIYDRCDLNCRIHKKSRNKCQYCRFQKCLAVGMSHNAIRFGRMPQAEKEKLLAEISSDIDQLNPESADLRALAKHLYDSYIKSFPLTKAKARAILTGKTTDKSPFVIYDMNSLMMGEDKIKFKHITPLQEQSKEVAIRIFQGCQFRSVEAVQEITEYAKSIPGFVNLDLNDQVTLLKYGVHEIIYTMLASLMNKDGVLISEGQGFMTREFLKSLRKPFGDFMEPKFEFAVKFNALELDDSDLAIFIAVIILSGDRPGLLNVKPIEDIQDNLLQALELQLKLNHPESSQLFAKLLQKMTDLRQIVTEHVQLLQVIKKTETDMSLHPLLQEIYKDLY

The target in assay [9] is human Norepinephrine Transporter (NET), SLC6A2 (gene 6530) (UniProt P23975). The assay can be described thus: NVS_TR_hNET: NovaScreen (NVS) Transporter Assay for human Norepinephrine Transporter (NET) (AID 2283377). In outline: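 Cell-free radioligand binding using CHO-derived membrane protein expressing human NET, read by filter scintillation counting 1 h after dosing; loss of signal vs DMSO. Initial duplicate screen at 25 uM, actives retested in concentration series.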
Chain of human Norepinephrine Transporter (NET), SLC6A2 (gene 6530) (P23975 whole entry, looked up): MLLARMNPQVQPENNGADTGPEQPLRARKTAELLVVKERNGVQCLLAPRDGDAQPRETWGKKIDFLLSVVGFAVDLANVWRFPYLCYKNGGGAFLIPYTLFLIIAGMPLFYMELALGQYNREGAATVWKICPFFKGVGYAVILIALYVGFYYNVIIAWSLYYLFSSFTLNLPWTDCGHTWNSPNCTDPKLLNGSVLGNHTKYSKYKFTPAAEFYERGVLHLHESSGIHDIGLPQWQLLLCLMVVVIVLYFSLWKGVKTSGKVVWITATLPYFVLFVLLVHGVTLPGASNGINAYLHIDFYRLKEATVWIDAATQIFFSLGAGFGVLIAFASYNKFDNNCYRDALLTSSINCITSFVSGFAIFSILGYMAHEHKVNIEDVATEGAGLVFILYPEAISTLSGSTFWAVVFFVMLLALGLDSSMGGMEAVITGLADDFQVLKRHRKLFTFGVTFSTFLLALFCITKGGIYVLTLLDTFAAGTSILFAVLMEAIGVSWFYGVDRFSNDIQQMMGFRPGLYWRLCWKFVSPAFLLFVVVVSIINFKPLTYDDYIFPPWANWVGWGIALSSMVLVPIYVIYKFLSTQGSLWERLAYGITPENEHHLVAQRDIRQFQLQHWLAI

Assay [10] has as its target mouse Estrogen Receptor alpha (Era), Esr1 (gene 13982) (UniProt P19785). The assay is described as follows: NVS_NR_mERa: NovaScreen (NVS) Nuclear Receptor Binding Assay for mouse Estrogen Receptor alpha (Era) (AID 2283378).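 Note: hit means loss of bound radioligand signal relative to DMSO.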 The gist of the method: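 Cell-free radioligand binding with extracted mouse Era protein; competitive displacement of radiolabelled ligand, read by filter-based scintillation counting 18 hours after dosing. Loss of signal versus DMSO baseline taken as binding; single screening concentration 25 uM, actives followed in concentration series.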

Assay [11] addresses Bile acid receptor (Homo sapiens) (UniProt Q96RI1). The assay can be described thus: OT_FXR_FXRSRC1_0480: Odyssey Thera (OT) 8-hour HEK293T Protein-Complementation Assay for Farnesoid X receptor/SRC-1 Co-activator (AID 2283383). In outline: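 HEK293T cells expressing FXR and SRC-1 fused to reporter fragments were dosed with compound for 8 h; fluorescence from the reconstituted reporter marked co-activator recruitment. Gain of signal was fitted against the DMSO baseline.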

Assay [12] deals with guinea pig Dopamine Transporter (DAT), gene 100714898. The assay is described as follows: NVS_TR_gDAT: NovaScreen (NVS) Transporter Assay for guinea pig Dopamine Transporter (DAT) (AID 2283369).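 Note: active compounds lower bound radioligand signal relative to DMSO.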 The gist of the method: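 Guinea pig striatal membranes; radioligand displacement measured by filter-based scintillation counting 2 h after dosing. Initial duplicate screen at 25 uM, then concentration-response up to 50 uM for hits; loss of signal versus DMSO baseline.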

The target of assay [13] is human Serotonin Transporter (SERT), SLC6A4 (gene 6532) (UniProt P31645). The assay can be described thus: NVS_TR_hSERT: NovaScreen (NVS) Transporter Assay for human Serotonin Transporter (SERT) (AID 2283372). The gist of the method:
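Radioligand binding to native SERT in human platelet membranes, read by filter-based scintillation counting 1 h after dosing. Primary screen in duplicate at 25 uM; actives followed up in concentration series; loss of signal versus DMSO baseline.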

For assay [14], the system named is rat Norepinephrine Transporter (NET), gene 83511. The assay is described as follows: NVS_TR_rNET: NovaScreen (NVS) Transporter Assay for rat Norepinephrine Transporter (NET) (AID 2283373). The gist of the method: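 Rat forebrain membranes; radioligand binding measured by filter-based scintillation counting 1 hour after dosing. Loss of specific binding versus DMSO baseline scored; primary screen in duplicate at 25 uM, actives followed up in concentration series.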

Each structure is given as a SMILES string. Results filed as inconclusive are left out. Some structures have more than one record in an assay (separate samples or runs), and their calls can disagree. The source made the active and inactive calls. Rule for the calls, unless noted: active = hit-call score of the fitted dose curve at least 0.9, where 1 is the maximum; inconclusive = response in the unintended direction; inactive = score below 0.9.

Chain of Estrogen receptor (Homo sapiens) (P03372 whole entry, looked up): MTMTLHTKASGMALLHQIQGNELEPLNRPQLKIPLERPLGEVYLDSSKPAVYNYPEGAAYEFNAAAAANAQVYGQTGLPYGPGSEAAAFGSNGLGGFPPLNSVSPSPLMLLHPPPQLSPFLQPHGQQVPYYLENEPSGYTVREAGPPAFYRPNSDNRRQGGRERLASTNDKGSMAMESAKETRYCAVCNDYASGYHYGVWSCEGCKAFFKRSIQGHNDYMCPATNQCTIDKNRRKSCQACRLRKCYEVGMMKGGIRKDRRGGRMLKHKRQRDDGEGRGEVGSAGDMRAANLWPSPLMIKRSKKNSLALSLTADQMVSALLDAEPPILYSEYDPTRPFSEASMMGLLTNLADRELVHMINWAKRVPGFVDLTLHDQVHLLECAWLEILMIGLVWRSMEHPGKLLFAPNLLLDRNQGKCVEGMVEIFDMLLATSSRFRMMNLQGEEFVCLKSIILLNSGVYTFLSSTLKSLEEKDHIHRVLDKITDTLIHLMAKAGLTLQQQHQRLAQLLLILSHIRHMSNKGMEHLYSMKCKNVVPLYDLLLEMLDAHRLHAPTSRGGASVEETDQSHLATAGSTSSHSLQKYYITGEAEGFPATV
Chain of Retinoic acid receptor RXR-alpha (Homo sapiens) (P19793 whole entry, looked up, the tested form may be a part): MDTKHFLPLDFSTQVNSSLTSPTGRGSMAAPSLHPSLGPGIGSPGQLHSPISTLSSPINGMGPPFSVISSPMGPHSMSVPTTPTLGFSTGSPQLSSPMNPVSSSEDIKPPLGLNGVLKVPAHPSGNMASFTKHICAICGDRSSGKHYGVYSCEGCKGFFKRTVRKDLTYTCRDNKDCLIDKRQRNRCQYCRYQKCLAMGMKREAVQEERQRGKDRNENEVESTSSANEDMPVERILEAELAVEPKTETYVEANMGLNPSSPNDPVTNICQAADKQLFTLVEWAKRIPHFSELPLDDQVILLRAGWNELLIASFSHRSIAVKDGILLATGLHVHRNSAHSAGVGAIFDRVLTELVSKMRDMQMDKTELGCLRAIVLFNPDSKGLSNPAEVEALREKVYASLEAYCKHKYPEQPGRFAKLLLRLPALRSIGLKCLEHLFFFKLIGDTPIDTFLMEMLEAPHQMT
Chain of Bile acid receptor (Homo sapiens) (Q96RI1 whole entry, looked up, the tested form may be a part): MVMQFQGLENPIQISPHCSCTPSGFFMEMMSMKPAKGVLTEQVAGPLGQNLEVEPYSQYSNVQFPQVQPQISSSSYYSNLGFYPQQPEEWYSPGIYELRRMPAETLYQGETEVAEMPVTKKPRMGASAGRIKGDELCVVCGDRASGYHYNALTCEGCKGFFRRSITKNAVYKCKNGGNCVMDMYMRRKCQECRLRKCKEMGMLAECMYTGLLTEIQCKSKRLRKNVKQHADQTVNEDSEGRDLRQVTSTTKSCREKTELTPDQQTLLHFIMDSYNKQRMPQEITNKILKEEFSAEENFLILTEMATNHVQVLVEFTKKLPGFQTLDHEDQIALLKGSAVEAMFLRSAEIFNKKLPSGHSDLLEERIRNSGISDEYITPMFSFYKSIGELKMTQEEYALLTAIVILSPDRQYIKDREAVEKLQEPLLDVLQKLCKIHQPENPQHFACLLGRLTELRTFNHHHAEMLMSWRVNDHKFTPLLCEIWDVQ
Chain of guinea pig Sigma Receptor, Non-selective Binding, SIGMAR1 (gene 100135589) (Q60492 whole entry, looked up): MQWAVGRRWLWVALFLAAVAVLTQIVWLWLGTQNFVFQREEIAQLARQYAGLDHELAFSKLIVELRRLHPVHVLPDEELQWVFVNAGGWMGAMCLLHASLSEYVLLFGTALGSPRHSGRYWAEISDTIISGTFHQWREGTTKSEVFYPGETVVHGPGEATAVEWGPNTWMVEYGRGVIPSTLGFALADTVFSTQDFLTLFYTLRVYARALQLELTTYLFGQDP
Chain of Estrogen receptor beta (Homo sapiens) (Q92731 whole entry, looked up, the tested form may be a part): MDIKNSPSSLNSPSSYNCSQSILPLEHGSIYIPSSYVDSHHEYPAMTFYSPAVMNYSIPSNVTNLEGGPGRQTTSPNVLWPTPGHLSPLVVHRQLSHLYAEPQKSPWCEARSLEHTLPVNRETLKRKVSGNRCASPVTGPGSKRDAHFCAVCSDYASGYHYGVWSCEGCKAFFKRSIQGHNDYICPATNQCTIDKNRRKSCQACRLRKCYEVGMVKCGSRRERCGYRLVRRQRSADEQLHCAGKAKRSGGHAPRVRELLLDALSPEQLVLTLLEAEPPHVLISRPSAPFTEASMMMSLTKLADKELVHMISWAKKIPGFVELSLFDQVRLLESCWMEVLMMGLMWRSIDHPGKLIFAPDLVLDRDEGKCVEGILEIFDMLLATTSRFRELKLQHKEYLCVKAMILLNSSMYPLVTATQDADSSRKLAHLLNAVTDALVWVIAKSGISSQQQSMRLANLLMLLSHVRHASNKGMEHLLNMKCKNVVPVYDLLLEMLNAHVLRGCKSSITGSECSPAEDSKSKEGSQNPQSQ
Chain of mouse Estrogen Receptor alpha (Era), Esr1 (gene 13982) (P19785 whole entry, looked up): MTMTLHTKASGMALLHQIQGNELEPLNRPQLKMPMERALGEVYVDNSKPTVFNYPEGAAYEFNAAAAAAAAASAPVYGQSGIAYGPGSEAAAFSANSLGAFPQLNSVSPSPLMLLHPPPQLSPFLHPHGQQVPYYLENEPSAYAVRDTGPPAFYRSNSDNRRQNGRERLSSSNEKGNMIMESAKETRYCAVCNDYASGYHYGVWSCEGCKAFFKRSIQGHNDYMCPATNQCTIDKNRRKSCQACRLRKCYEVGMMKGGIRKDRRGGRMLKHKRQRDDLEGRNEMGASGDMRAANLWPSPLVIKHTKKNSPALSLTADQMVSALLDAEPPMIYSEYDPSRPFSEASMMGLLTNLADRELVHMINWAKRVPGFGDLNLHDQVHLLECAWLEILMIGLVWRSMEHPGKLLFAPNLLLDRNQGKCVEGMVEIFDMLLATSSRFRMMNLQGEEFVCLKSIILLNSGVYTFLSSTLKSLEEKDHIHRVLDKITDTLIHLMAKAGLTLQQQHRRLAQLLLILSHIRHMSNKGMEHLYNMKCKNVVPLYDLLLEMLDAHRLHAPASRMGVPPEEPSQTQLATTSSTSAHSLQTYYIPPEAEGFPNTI

For the molecule `Cc1cccc([N+](=O)[O-])c1C`, the molecule was called inactive in [1], in assay [2], in assay [3], in assay [4], in [5] and in assay [6]. Further, the outcome in [7] and in assay [8] was inactive.
For the molecule `CC(C)(C)c1cc(O)c(C(C)(C)C)cc1O`, the AC50 in [1] was 5.75 µM (active); in assay [7], 33.3 µM (active). Moreover, the result in [9], in assay [10], in assay [3], in assay [4], in [5] and in assay [6] was inactive. The result in assay [7] and in assay [8] was inactive.
`Cc1ccccc1Cl`: the half-maximal activity concentration (AC50) in assay [1] is 15.7 µM (active). The molecule was called inactive in assay [10], in assay [2], in assay [4], in assay [5], in assay [11] and in assay [6]. The result in assay [7] and in [8] was inactive.
Take `Cc1ccc(C(C)C)c(O)c1`: the outcome in assay [1], in [12], in assay [3], in [4], in assay [5] and in [6] was inactive. Besides, the molecule was called inactive in assay [7] and in assay [8].
With `O=[N+]([O-])C(CO)(CO)CO`, the molecule was called inactive in assay [13].
As to `C=CCOC(=O)c1ccccc1C(=O)OCC=C`, in assay [14], the half-maximal activity concentration (AC50) is 25 µM (active).
In the case of `Nc1ccccc1N`, the result in assay [3], in assay [4], in assay [5], in assay [6], in assay [7] and in assay [8] was inactive.
As for `CCCCCCCCCCCCCCCC`, the outcome in assay [4], in assay [5], in [7] and in [8] was inactive.
Turning to `COCCOC[C@H](CC1(C(=O)NC2CCC(C(=O)O)CC2)CCCC1)C(=O)Oc1ccc2c(c1)CCC2` (stereo not given in full), the call in assay [3], in assay [4], in [5], in assay [6], in assay [7] and in assay [8] was inactive.
Turning to `O=C(O)CCCCC(=O)O`, the outcome in assay [3], in assay [4], in [5], in assay [11], in assay [6] and in assay [7] was inactive. Also, the result in [8] was inactive.
Regarding `Cc1cc(=O)[nH]c(=S)[nH]1`, the molecule was classed as inactive in assay [4], in [5], in assay [11], in assay [6], in [7] and in [8].
On to `C[Si]1(C)O[Si](C)(C)O[Si](C)(C)O[Si](C)(C)O1`, for which the call in [10], in assay [3], in [4], in assay [5], in assay [11] and in [6] was inactive. The outcome in [7] and in assay [8] was inactive.
Consider `C1CCC(SSC2CCCCC2)CC1`, for which the molecule was classed as inactive in assay [3], in assay [4], in [5], in assay [6], in assay [7] and in [8]. Besides, in [6], the concentration at half-maximal activity (AC50) is 79.5 µM (active).
For the molecule `CCCCCCCCCCO`, the result in [3], in assay [4], in assay [5], in assay [11], in assay [6] and in assay [8] was inactive.
As to `COc1ccc(C)cc1N`, the call in assay [2], in [4], in [5], in [6], in assay [7] and in assay [8] was inactive.
`CCCCOC(=O)CCCCCCCCC(=O)OCCCC`: the result in assay [3], in assay [4], in [5], in assay [6], in [7] and in [8] was inactive.
Consider `Cc1cc(NC(=O)C(=O)O)cc(C)c1Oc1ccc(O)c2c1CCC2`, for which the molecule was called inactive in assay [2], in [4], in assay [5], in [11], in [6] and in assay [7].

The values are drawn from PubChem BioAssay (EPA / NIEHS).
